This assay concerns the target CCT7 (UniProt Q99832). Description: cross-linking mass spectrometry. As to conditions: lysate.
Sequence of CCT7 (Q99832 whole entry): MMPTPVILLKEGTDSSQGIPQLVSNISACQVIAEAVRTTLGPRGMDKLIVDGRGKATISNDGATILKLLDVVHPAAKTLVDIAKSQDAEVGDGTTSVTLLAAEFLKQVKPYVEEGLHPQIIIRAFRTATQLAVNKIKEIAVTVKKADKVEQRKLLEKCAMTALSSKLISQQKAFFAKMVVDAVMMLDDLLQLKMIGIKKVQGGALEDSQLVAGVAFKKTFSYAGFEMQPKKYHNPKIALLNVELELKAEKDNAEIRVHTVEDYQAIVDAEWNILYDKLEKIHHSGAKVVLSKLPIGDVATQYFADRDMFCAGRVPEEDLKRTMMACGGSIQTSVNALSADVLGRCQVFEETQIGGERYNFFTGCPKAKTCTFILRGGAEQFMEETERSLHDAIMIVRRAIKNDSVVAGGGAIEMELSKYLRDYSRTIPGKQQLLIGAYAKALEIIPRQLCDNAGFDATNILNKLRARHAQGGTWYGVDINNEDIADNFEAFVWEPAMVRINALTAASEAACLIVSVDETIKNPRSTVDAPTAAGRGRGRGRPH
Sequence of CCT5, P48643 (P48643 whole entry): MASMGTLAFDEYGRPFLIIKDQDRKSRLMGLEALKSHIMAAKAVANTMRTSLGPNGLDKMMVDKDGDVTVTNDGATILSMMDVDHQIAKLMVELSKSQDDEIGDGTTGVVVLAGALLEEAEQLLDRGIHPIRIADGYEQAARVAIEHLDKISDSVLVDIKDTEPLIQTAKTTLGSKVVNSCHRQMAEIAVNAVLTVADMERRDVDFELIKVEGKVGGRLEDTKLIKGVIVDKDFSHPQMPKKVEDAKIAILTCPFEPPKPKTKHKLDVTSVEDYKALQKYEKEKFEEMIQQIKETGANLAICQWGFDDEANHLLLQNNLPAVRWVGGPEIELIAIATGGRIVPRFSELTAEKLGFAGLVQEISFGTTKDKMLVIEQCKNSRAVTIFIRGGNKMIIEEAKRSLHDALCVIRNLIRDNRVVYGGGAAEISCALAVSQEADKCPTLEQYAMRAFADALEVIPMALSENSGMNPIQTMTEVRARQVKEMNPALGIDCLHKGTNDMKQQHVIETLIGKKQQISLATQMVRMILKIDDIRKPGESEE
Sequence of CCT8, P50990 (P50990 whole entry): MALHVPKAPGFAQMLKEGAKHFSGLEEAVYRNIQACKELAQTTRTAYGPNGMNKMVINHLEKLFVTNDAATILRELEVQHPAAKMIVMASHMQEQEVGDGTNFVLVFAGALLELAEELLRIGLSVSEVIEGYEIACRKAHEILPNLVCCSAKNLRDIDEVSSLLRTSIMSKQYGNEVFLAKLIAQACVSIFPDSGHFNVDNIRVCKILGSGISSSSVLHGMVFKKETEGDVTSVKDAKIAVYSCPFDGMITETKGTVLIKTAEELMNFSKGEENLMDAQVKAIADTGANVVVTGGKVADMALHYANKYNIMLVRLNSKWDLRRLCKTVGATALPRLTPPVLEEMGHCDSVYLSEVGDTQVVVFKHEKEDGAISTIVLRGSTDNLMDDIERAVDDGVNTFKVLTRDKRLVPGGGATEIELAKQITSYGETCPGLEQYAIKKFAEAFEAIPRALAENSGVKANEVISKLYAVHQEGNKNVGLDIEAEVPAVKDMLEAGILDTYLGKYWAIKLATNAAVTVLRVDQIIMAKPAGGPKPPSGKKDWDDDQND
Sequence of USO1, O60763 (O60763 whole entry): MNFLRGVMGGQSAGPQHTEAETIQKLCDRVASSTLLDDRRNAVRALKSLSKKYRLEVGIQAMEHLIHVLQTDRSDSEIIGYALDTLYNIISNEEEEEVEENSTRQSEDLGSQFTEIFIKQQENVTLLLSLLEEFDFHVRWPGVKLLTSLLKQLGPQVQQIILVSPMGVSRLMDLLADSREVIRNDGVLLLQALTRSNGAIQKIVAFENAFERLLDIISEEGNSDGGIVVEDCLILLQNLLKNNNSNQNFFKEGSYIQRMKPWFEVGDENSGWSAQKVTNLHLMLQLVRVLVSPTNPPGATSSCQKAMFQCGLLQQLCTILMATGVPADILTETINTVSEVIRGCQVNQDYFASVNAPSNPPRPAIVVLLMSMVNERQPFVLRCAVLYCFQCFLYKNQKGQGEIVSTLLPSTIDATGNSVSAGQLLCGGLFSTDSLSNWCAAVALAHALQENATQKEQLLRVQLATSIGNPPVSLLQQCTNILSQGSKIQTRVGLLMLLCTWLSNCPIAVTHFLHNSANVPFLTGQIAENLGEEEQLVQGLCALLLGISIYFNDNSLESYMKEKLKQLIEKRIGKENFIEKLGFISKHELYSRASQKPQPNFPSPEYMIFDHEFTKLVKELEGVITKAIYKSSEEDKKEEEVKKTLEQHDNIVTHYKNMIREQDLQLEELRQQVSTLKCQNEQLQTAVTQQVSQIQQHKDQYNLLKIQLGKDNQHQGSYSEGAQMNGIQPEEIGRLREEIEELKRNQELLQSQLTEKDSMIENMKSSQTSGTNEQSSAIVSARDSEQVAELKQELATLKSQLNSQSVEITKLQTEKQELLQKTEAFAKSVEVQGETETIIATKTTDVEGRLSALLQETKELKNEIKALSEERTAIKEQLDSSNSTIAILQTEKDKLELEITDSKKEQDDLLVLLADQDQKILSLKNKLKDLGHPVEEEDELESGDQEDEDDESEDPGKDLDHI
Consider CCT8, P50990, for which the cross-linked residues entry is “K270 - K236”. Then CCT5, P48643, with “K89 - K55”; and USO1, O60763, with “S164 - S329”.

These data come from PMC6753376.
